HT1080 IDH1KD tx = kills HT-1080 cells with IDH1 knockdown. HT-1080 IDH1 knockdown viability, ATP luminescence, 48 h. Potency, µM (top dose mostly 46.1 µM), most hits filed as cytotoxic. actives 2% (n = 360,000)
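After a 2 h attachment period, IDH1KD HT-1080 cells took pin-transferred compound for 48 h at 37 °C; ATP-based luminescence after 10 min room-temperature reagent incubation reported viability.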
HT1080NT lethal = kills 2HG-producing HT-1080-NT fibrosarcoma cells; Potency, µM (highest dose often 46.1 µM), actives largely listed as cytotoxic; HT-1080-NT fibrosarcoma viability, CellTiter-Glo ATP luminescence, 48 h; actives 1.6% (n = 360,000); AID 686970;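 further: NT is the 2HG producing partner of a matched IDH1 knockdown line; nearly all actives have a fitted effect of over 55% in size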
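Toxicity toward the 2HG-producing NT line was scored as %Activity, normalised to DMSO and no-cell wells, from CellTiter-Glo luminescence after 48 hours' treatment.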
KB-3-1 tox = KB-3-1 parental cell cytotoxicity; Potency, µM (titrated, usually from 46.1 µM), hits mostly cytotoxic; AID 1347075; KB-3-1 viability, CellTiter-Glo ATP luminescence, 72 h; actives 1.4% (n = 400,000); further: nearly all actives have a fitted effect of over 60% in size
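Cytotoxicity measured as CellTiter-Glo luminescence after 72 h at 37 C. Compound titrations were pinned onto drug-naive KB-3-1 parental adenocarcinoma cells grown in DMEM with 10% FBS, and normalized data fitted to concentration-response curves.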
KB-V1 MDR tox = kills drug-selected multidrug resistant KB-V1 cells | Potency, µM (doses to about 46.1 µM), actives largely listed as cytotoxic | actives 3.4% (n = 400,000) | KB-V1 MDR cells viability, CellTiter-Glo, 72 h; further: nearly all actives have a fitted effect of over 60% in size
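Drug-selected KB-V1 cells, grown in DMEM lacking phenol red with 10% FBS, receive compound titrations; after three days at 37 degrees C, surviving cell ATP is quantified by CellTiter-Glo luminescence and responses normalized and curve-fitted.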
Hits are given with their value. This is a sample that favours compounds with a hit; in the whole collection about 5.7% have one here. The call rests on the fitted dose curve; in most records, active means well fitted curve in the direction sought with a large enough effect; inconclusive means small, poorly fitted or top-dose-only effect, or another doubt; inactive means no such curve, though single readings can be large; an effect the other way counts as inactive or inconclusive.

Results for O=C(Cc1ccc(OCc2ccccn2)cc1)NO ?
KB-3-1 tox: inactive; KB-V1 MDR tox: inactive

How did COC(=O)c1cc(CSc2nnc(NC3CCCCC3)s2)oc1C do in these assays?
HT1080 IDH1KD tx: 18µM; HT1080NT lethal: inactive; KB-3-1 tox: inconclusive; KB-V1 MDR tox: 21µM

How did O=C(CN1CCN(S(=O)(=O)c2ccc3ccccc3c2)CC1)Nc1ccc2c(c1)CCC2 do in these assays?
HT1080 IDH1KD tx: inactive; HT1080NT lethal: inactive; KB-3-1 tox: inactive; KB-V1 MDR tox: 18µM

Results for O=C1c2c(-c3ccc(Br)cc3)noc2CCN1Cc1cn(Cc2cccnc2)nn1 ?
HT1080 IDH1KD tx: inactive; HT1080NT lethal: inactive; KB-3-1 tox: inconclusive; KB-V1 MDR tox: 23µM

How did CCc1cc(SC#N)cc(CC)c1NC(=O)CCl do in these assays?
HT1080 IDH1KD tx: 21µM; HT1080NT lethal: inconclusive; KB-3-1 tox: 21µM; KB-V1 MDR tox: inconclusive

Results for O=C(CCc1nc2ccccc2c(=O)[nH]1)Nc1ccc(Cl)c(Cl)c1 ?
HT1080 IDH1KD tx: inconclusive; HT1080NT lethal: inactive; KB-3-1 tox: inactive; KB-V1 MDR tox: 21µM

Results for CCCCCn1cnc2sc(CC)cc2c1=O ?
HT1080 IDH1KD tx: inactive; HT1080NT lethal: inactive; KB-3-1 tox: inactive; KB-V1 MDR tox: 14.6µM

What do the screens show for `COC(=O)/C=C1\OCc2cc(OC)c(OCc3ccccc3)cc21`?
HT1080 IDH1KD tx: inactive; HT1080NT lethal: inactive; KB-3-1 tox: inactive; KB-V1 MDR tox: inactive

How did CCOC(=O)CSc1nc2cc(OC)c(OC)cc2c2nc(-c3ccccc3)nn12 do in these assays?
KB-3-1 tox: inactive; KB-V1 MDR tox: inactive

What do the screens show for `CCn1c(=O)cc(OCC(=O)NCc2ccccc2Cl)c2ccccc21`?
KB-3-1 tox: inactive; KB-V1 MDR tox: inactive

What do the screens show for `O=C(Nc1ncc(Cc2ccc(SC(F)F)cc2)s1)c1ccccc1`?
HT1080 IDH1KD tx: 6.51µM; HT1080NT lethal: 4.61µM; KB-3-1 tox: 1.46µM; KB-V1 MDR tox: 2.06µM

How did CCOc1cc(C=C(C(=O)OC)C(=O)OC)ccc1OCc1ccc([N+](=O)[O-])cc1 do in these assays?
HT1080 IDH1KD tx: 7.3µM; HT1080NT lethal: 5.8µM; KB-3-1 tox: 18µM; KB-V1 MDR tox: inconclusive

How did O=C(C1CCCCC1)N(Cc1cccnc1)c1nc2c(F)cc(F)cc2s1 do in these assays?
KB-3-1 tox: inactive; KB-V1 MDR tox: inactive

Results for CC(=O)NC(Cc1ccc(I)cc1)C(=O)NCC(N)C(=O)c1ccccc1 (stereo not drawn) ?
HT1080 IDH1KD tx: inactive; HT1080NT lethal: inactive

What do the screens show for `COc1ccc([C@H]2[C@H](C(=O)OC(C)(C)C)N3N=Cc4ccccc4C3C23C(=O)c2ccccc2C3=O)c(OC)c1` (stereo partly drawn)?
HT1080 IDH1KD tx: inactive; HT1080NT lethal: inactive; KB-3-1 tox: inconclusive; KB-V1 MDR tox: inconclusive

What do the screens show for `COc1ccc(-n2nc([N+](=O)[O-])c(=NCCc3ccc(OC)c(OC)c3)n2O)cc1`?
HT1080 IDH1KD tx: inactive; HT1080NT lethal: inactive; KB-3-1 tox: inactive; KB-V1 MDR tox: 2.6µM

What do the screens show for `Cc1ccc(/C=C/C(=O)N2CCN(c3ccc(F)cc3)CC2)o1`?
HT1080 IDH1KD tx: inactive; HT1080NT lethal: inactive; KB-3-1 tox: inconclusive; KB-V1 MDR tox: 18µM

How did CCC(=O)n1nc(-c2ccccc2)nc1SCC(=O)Nc1ccc(C)cc1 do in these assays?
HT1080 IDH1KD tx: inactive; HT1080NT lethal: inactive; KB-3-1 tox: inactive; KB-V1 MDR tox: 21µM

Results for COc1cccc(NC(=O)Cn2cc(C(=O)C3CCCCC3)c3ccccc32)c1 ?
KB-3-1 tox: inactive; KB-V1 MDR tox: inconclusive

What do the screens show for `COc1ccc(OC)c2[nH]c(=O)c(CCNC(=O)c3ccc(S(=O)(=O)N4CCCC4)cc3)cc12`?
HT1080 IDH1KD tx: inactive; HT1080NT lethal: inactive; KB-3-1 tox: inactive; KB-V1 MDR tox: 18.4µM

How did COc1ccccc1CCNC(=O)Cc1ccc(NC(=O)N2CCSc3ncccc32)cc1 do in these assays?
KB-3-1 tox: inactive; KB-V1 MDR tox: inactive

Results for NC(N)=N/N=C/c1ccc(OCc2ccccc2Cl)cc1 ?
HT1080 IDH1KD tx: 16µM; HT1080NT lethal: 13µM; KB-3-1 tox: inconclusive; KB-V1 MDR tox: inactive

How did Cc1cccc(CCNC(=O)CN(c2ccc(C(C)C)cc2)S(=O)(=O)c2c(C)nn(C)c2C)c1 do in these assays?
KB-3-1 tox: inactive; KB-V1 MDR tox: inactive

What do the screens show for `CCOC(=O)C(CC)/C(C)=N\NC(=O)c1ccccc1O` (stereo not drawn)?
HT1080 IDH1KD tx: 16.4µM; HT1080NT lethal: inconclusive; KB-3-1 tox: inconclusive; KB-V1 MDR tox: 2.06µM

How did CCN(CC)S(=O)(=O)c1cc(NC(=O)Cn2cnc3ccccc3c2=O)ccc1C do in these assays?
HT1080 IDH1KD tx: inactive; HT1080NT lethal: inactive; KB-3-1 tox: inactive; KB-V1 MDR tox: inactive

How did O=C(O)C1(Nc2ccccc2Cl)CCCC1 do in these assays?
HT1080 IDH1KD tx: inactive; HT1080NT lethal: inactive; KB-3-1 tox: inactive; KB-V1 MDR tox: inactive

How did O=C(CS(=O)(=O)c1nc(-c2ccc(Cl)cc2)cn1-c1ccccc1)Nc1cccc(Cl)c1 do in these assays?
KB-3-1 tox: 16µM; KB-V1 MDR tox: 16µM

How did COC(=O)NC(NC(=S)Nc1ccc([N+](=O)[O-])cc1)C(Cl)(Cl)Cl (stereo not drawn) do in these assays?
HT1080 IDH1KD tx: inactive; HT1080NT lethal: inactive; KB-3-1 tox: inconclusive; KB-V1 MDR tox: 20.6µM

Results for CCc1ccc(OCC(=O)Nc2cc3oc4ccccc4c3cc2OC)c(Br)c1 ?
KB-3-1 tox: inactive; KB-V1 MDR tox: inconclusive

Results for Cc1oc(-c2ccccc2F)nc1CN1CCC(C(=O)NC2CCCc3ccccc32)CC1 (stereo not drawn) ?
HT1080 IDH1KD tx: inactive; HT1080NT lethal: inactive; KB-3-1 tox: inactive; KB-V1 MDR tox: 8.2µM

How did Cc1nn(C)c(C)c1NC(=O)COc1ccc(Cl)cc1Br do in these assays?
HT1080 IDH1KD tx: inactive; HT1080NT lethal: inconclusive

Results for Oc1c(N=Nc2ccccn2)ccc2ccccc12 ?
HT1080 IDH1KD tx: 2.3µM; HT1080NT lethal: inconclusive; KB-3-1 tox: 1.2µM; KB-V1 MDR tox: inconclusive

How did CN(C)S(=O)(=O)c1cccc(NC(=O)COc2ccc(S(=O)(=O)N3CCOCC3)cc2Cl)c1 do in these assays?
HT1080 IDH1KD tx: inactive; HT1080NT lethal: inactive; KB-3-1 tox: inactive; KB-V1 MDR tox: inactive

What do the screens show for `CCC1(c2ccc(OC)cc2)NC(=O)N(CC(=O)NC2CCCCC2C)C1=O` (stereo not drawn)?
HT1080 IDH1KD tx: inactive; HT1080NT lethal: inactive; KB-3-1 tox: inactive; KB-V1 MDR tox: inactive

Results for CCS(=O)(=O)c1ccc(C=NNc2nc3ccccc3o2)cc1 ?
HT1080 IDH1KD tx: inactive; HT1080NT lethal: inactive; KB-3-1 tox: inactive; KB-V1 MDR tox: 18.4µM

Results for O=C(Nc1cccc([N+](=O)[O-])c1)Nc1ccc2c(c1)CCC2 ?
HT1080 IDH1KD tx: inconclusive; HT1080NT lethal: inactive; KB-3-1 tox: inconclusive; KB-V1 MDR tox: 23µM

How did O=C1N(Cc2ccccc2F)c2ccccc2C12OCCCO2 do in these assays?
HT1080 IDH1KD tx: inactive; HT1080NT lethal: inactive; KB-3-1 tox: inactive; KB-V1 MDR tox: inactive

Screening data as filed in PubChem.
